The panel holds about 83,000 compounds, 20% with a hit somewhere; the sample as a whole holds those more often.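 Percent growth is the endpoint: 0 to 100 indicates growth inhibition (40 means 60% inhibition), 0 means no net growth, and negative values indicate cell death.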 A number with no mark means an inactive call. The source made the active and inactive calls. Rule for the calls: active = growth percent below 10; inactive = the rest.
Tested on: UACC-62 melanoma
Test: NCI-60 one-dose screen, 48 h (100 = growth as untreated, 0 = no growth, -100 = all killed)
Conditions: 10 µM unless noted

SMILES	growth
CC1(C)OC2COC3(C(=O)O)OC(C)(C)OC3C2O1 (stereo unspecified)	97.7%
Cc1ccc(Cn2c(-c3cccs3)nc3ccccc32)cc1	85.4%
COc1cc2c(cc1OC)C1(C)N(CC2)C(=O)OC1(C)C (stereo unspecified)	106%
Cc1cc(-c2ccccc2)c(C)n1Cc1ccc(Cl)cc1	40.7%
CCN(Cc1ccccc1)c1ccc(SC#N)cc1	90.4%
O=C1Nc2ccc(Br)cc2C1=N/C=c1\[nH]c(=O)/c(=C/c2ccc(Cl)cc2)s1	91.2%
COc1ccc(-c2nc(-c3ccccc3)c(-c3ccccc3)n2C2CC2)cc1OC1CCCCC1	60.8%
CC(=O)Nc1ccc(S(=O)(=O)N2C(=O)CCC2C(=O)Nc2ccccc2)cc1 (stereo unspecified)	11%
COc1cc(CNC(=O)CCSc2nc3ccccc3c(=O)n2Cc2cc(OC)c(OC)c(OC)c2)cc(OC)c1OC	36.3%
O=C(CN1CCN(c2cc3c(cc2F)c(=O)c(C(=O)O)cn3C2CC2)CC1)Nc1ccc(C(=O)/C=C/c2ccccc2)cc1	35.5%
CC(C)N(Cc1ccc(CN(C(=O)CCl)C(C)C)cc1)C(=O)CCl	2.74% (active)
COc1ccc(/C=C/c2cc(N3CCOCC3)c3cc(F)c(F)cc3n2)cc1OC	19.9%
COc1cccc(-n2cc(-c3nc(Cl)c4ccccc4n3)nn2)c1	97.4%
CCNC(=O)C1CCCN1C(=O)C(CCCN=C(N)N)NC(=O)C(CC(C)C)NC(=O)C(CC(C)C)NC(=O)C(Cc1ccc(O)cc1)NC(=O)C(CO)NC(=O)C(Cc1c[nH]c2ccccc12)NC(=O)C(Cc1cnc[nH]1)NC(=O)C1CCC(=O)N1 (stereo unspecified)	110%
Nc1c(C(=O)Nc2cccc(Cl)c2Cl)sc2nc3c(cc12)C(=O)CCC3	64.6%
COc1cc(C2C=C(C)N=C3SC(C)=NN32)cc(OC)c1OC (stereo unspecified)	107%
Nc1c(C(=O)Nc2cccc(C(F)(F)F)c2)sc2nc3c(cc12)CCCCCC3	23.9%
O=Nc1c(-c2c(O)[nH]c3ccc([N+](=O)[O-])cc23)[nH]c2ccc(O)cc12	-34.4% (active)
c1cc(-c2ccc3c(c2)OCO3)n2nccc2n1	113%

SMILES	growth
Nc1c(C(=O)Nc2cccc([N+](=O)[O-])c2)sc2nc3c(cc12)C(O)CCC3 (stereo unspecified)	47.3%
CCn1cc(C(=O)O)c(=O)c2cc(F)c(N3CCN(S(=O)(=O)c4ccc(Cl)cc4Cl)CC3)cc21	16.1%
CN1C(=O)[C@H]2c3c1cccc3[C@@]13NC(=O)O[C@H]1[C@H](CCC3(C)C)C2(C)C	85.4%
CN1CCN(c2ccc3cc(-c4nc5ccccc5[nH]4)c(=O)oc3c2)CC1	81.6%
Cc1ccc(Cn2c(-c3nonc3N)nc3ccccc32)cc1	77.7%
CCc1cccc(C)c1NC(=O)c1sc2nc3c(cc2c1N)C(=O)CCC3	46.5%
COc1cc(-c2cc(/C=C3\CCCCC3=O)[nH]n2)cc(OC)c1OC	106%
FC(F)(F)c1cccc(-n2nnc3cnc(Nc4ccc(N5CCCCC5)cc4)nc32)c1	48.2%
Cc1ccc(OCCn2c(C)nn(-c3ccc(Cl)cc3)c2=O)cc1	103%
CN1CCN(CCCOc2ccc3nc(Nc4ccc(C(F)(F)F)c(Cl)c4)ccc3c2)CC1	-36.3% (active)
COc1cc(Cn2c(SCC(=O)Nc3cc(OC)c(OC)c(OC)c3)nc3ccccc3c2=O)cc(OC)c1OC	84.4%
c1ccc(CCn2nnc3c(Nc4ccc(N5CCOCC5)cc4)ncnc32)cc1	85.8%
CCCC1OC(c2ccc(C(C)C)cc2)OCC1CC (stereo unspecified)	102%
Oc1ccc(N=Cc2ccccc2)cc1	97.5%
COc1cccc(NC(=O)c2sc3nc4c(cc3c2N)CCCC4)c1	33.2%
Cn1cc(C=O)c2ccccc21	106%
O=C1CCCCN1CCCCC#Cc1ccccc1C#Cc1ccc([N+](=O)[O-])cc1	25.8%
O=C(c1ccncc1)N1N=C(c2ccc(Cl)cc2)CC1c1c[nH]c2ccccc12 (stereo unspecified)	90.5%
Cc1cc2c(c(=O)o1)C(c1ccc(OC(=O)N3CCOCC3)cc1)C(C#N)=C(N)O2 (stereo unspecified)	108%

Tested on: LOX IMVI melanoma
Test: as above
Conditions: 10 µM unless noted

SMILES	growth
CC1(C)OC2COC3(C(=O)O)OC(C)(C)OC3C2O1 (stereo unspecified)	95.6%
Cc1ccc(Cn2c(-c3cccs3)nc3ccccc32)cc1	82.5%
COc1cc2c(cc1OC)C1(C)N(CC2)C(=O)OC1(C)C (stereo unspecified)	96.3%
Cc1cc(-c2ccccc2)c(C)n1Cc1ccc(Cl)cc1	45%
CCN(Cc1ccccc1)c1ccc(SC#N)cc1	49.2%
O=C1Nc2ccc(Br)cc2C1=N/C=c1\[nH]c(=O)/c(=C/c2ccc(Cl)cc2)s1	103%
COc1ccc(-c2nc(-c3ccccc3)c(-c3ccccc3)n2C2CC2)cc1OC1CCCCC1	45.6%
CC(=O)Nc1ccc(S(=O)(=O)N2C(=O)CCC2C(=O)Nc2ccccc2)cc1 (stereo unspecified)	29.9%
COc1cc(CNC(=O)CCSc2nc3ccccc3c(=O)n2Cc2cc(OC)c(OC)c(OC)c2)cc(OC)c1OC	44.6%
O=C(CN1CCN(c2cc3c(cc2F)c(=O)c(C(=O)O)cn3C2CC2)CC1)Nc1ccc(C(=O)/C=C/c2ccccc2)cc1	5.67% (active)
CC(C)N(Cc1ccc(CN(C(=O)CCl)C(C)C)cc1)C(=O)CCl	-61.2% (active)
COc1ccc(/C=C/c2cc(N3CCOCC3)c3cc(F)c(F)cc3n2)cc1OC	1.22% (active)
COc1cccc(-n2cc(-c3nc(Cl)c4ccccc4n3)nn2)c1	109%
CCNC(=O)C1CCCN1C(=O)C(CCCN=C(N)N)NC(=O)C(CC(C)C)NC(=O)C(CC(C)C)NC(=O)C(Cc1ccc(O)cc1)NC(=O)C(CO)NC(=O)C(Cc1c[nH]c2ccccc12)NC(=O)C(Cc1cnc[nH]1)NC(=O)C1CCC(=O)N1 (stereo unspecified)	95.1%
Nc1c(C(=O)Nc2cccc(Cl)c2Cl)sc2nc3c(cc12)C(=O)CCC3	95.5%
COc1cc(C2C=C(C)N=C3SC(C)=NN32)cc(OC)c1OC (stereo unspecified)	96.3%
Nc1c(C(=O)Nc2cccc(C(F)(F)F)c2)sc2nc3c(cc12)CCCCCC3	21.5%
O=Nc1c(-c2c(O)[nH]c3ccc([N+](=O)[O-])cc23)[nH]c2ccc(O)cc12	-32.4% (active)
c1cc(-c2ccc3c(c2)OCO3)n2nccc2n1	102%

SMILES	growth
Nc1c(C(=O)Nc2cccc([N+](=O)[O-])c2)sc2nc3c(cc12)C(O)CCC3 (stereo unspecified)	62.8%
CCn1cc(C(=O)O)c(=O)c2cc(F)c(N3CCN(S(=O)(=O)c4ccc(Cl)cc4Cl)CC3)cc21	-35.4% (active)
CN1C(=O)[C@H]2c3c1cccc3[C@@]13NC(=O)O[C@H]1[C@H](CCC3(C)C)C2(C)C	100%
CN1CCN(c2ccc3cc(-c4nc5ccccc5[nH]4)c(=O)oc3c2)CC1	87.2%
Cc1ccc(Cn2c(-c3nonc3N)nc3ccccc32)cc1	71.7%
CCc1cccc(C)c1NC(=O)c1sc2nc3c(cc2c1N)C(=O)CCC3	37.9%
COc1cc(-c2cc(/C=C3\CCCCC3=O)[nH]n2)cc(OC)c1OC	93.8%
FC(F)(F)c1cccc(-n2nnc3cnc(Nc4ccc(N5CCCCC5)cc4)nc32)c1	90%
Cc1ccc(OCCn2c(C)nn(-c3ccc(Cl)cc3)c2=O)cc1	96.3%
CN1CCN(CCCOc2ccc3nc(Nc4ccc(C(F)(F)F)c(Cl)c4)ccc3c2)CC1	-83.1% (active)
COc1cc(Cn2c(SCC(=O)Nc3cc(OC)c(OC)c(OC)c3)nc3ccccc3c2=O)cc(OC)c1OC	92.1%
c1ccc(CCn2nnc3c(Nc4ccc(N5CCOCC5)cc4)ncnc32)cc1	97.4%
CCCC1OC(c2ccc(C(C)C)cc2)OCC1CC (stereo unspecified)	97.7%
Oc1ccc(N=Cc2ccccc2)cc1	95.3%
COc1cccc(NC(=O)c2sc3nc4c(cc3c2N)CCCC4)c1	40.5%
Cn1cc(C=O)c2ccccc21	88.4%
O=C1CCCCN1CCCCC#Cc1ccccc1C#Cc1ccc([N+](=O)[O-])cc1	6.11% (active)
O=C(c1ccncc1)N1N=C(c2ccc(Cl)cc2)CC1c1c[nH]c2ccccc12 (stereo unspecified)	86.9%
Cc1cc2c(c(=O)o1)C(c1ccc(OC(=O)N3CCOCC3)cc1)C(C#N)=C(N)O2 (stereo unspecified)	96.4%

Reference: PubChem BioAssay (NCI)
